PubChem BioAssay AID1159580 (chemical genetic matrix, 2015)
The whole screen tested about 5,500 compounds, of which about 2,000 (36%) were called active. About 18% were inconclusive and are not listed. No stated cut-off is given here; in the data, active means normalized growth mostly below about 0.91 (no sharp cut-off); inconclusive means no clear call, values can overlap the other calls; inactive means mostly above about 0.92. Some of the results follow.

Experiment: chemical genetic growth profiling, strain panel (AID 1159580);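 further: tested at 20 µM; growth read once vehicle control cultures reached saturation at 30 °C; 1 = growth at the plate median or of vehicle wells; lower values mean less growth of the strain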
Conditions: S. cerevisiae deletion strains, growth OD

Measured: normalized growth

CC(=O)O.CC(=O)O.[Cd]
active: locus YAL013W, strain DEP1, active compounds read low 0.225 | locus YAL021C, strain ccr4, active compounds read low 0.629 | locus YAL026C, strain drs2, active compounds read low 0.436 | locus YAL030W, strain snc1, active compounds read low 0.77 | locus YBL061C, strain skt5, active compounds read low 0.771 | locus YBR009C, strain hhf1, active compounds read low 0.606 | locus YBR021W, strain FUR4, active compounds read low 0.106 | locus YBR023C, strain chs3, active compounds read low 0.743 | locus YBR171W, strain sec66, active compounds read low 0.786 | locus YBR229C, strain ROT2, active compounds read low 0.747 | locus YBR231C, strain swc5, active compounds read low 0.666 | locus YBR279W, strain paf1, active compounds read low 0.635 | locus YCL011C, strain gbp2, active compounds read low 0.632 | locus YCL016C, strain dcc1, active compounds read low 0.754 | locus YCL029C, strain bik1, active compounds read low 0.313 | locus YCL061C, strain MRC1, active compounds read low 0.783 | locus YCL069W, strain vba3, active compounds read low 0.762 | locus YCR088W, strain abp1, active compounds read low 0.654 | locus YDL005C, strain med2, active compounds read low 0.513 | locus YDL035C, strain GPR1, active compounds read low 0.243 | locus YDL040C, strain nat1, active compounds read low 0.589 | locus YDL074C, strain BRE1, active compounds read low 0.25 | locus YDL101C, strain DUN1, active compounds read low 0.177 | locus YDL134C, strain PPH21, active compounds read low 0.467 | locus YDL185W, strain tfp1, active compounds read low 0.482 | locus YDL192W, strain arf1, active compounds read low 0.144 | locus YDR001C, strain nth1, active compounds read low 0.845 | locus YDR069C, strain doa4, active compounds read low 0.107 | locus YDR101C, strain arx1, active compounds read low 0.319 | locus YDR137W, strain rgp1, active compounds read low 0.375 | locus YDR150W, strain NUM1, active compounds read low 0.175 | locus YDR159W, strain sac3, active compounds read low 0.828 | locus YDR162C, strain NBP2, active compounds read low 0.111 | locus YDR195W, strain ref2 0.512 | locus YDR297W, strain sur2, active compounds read low 0.727 | locus YDR318W, strain mcm21, active compounds read low 0.264 | locus YDR334W, strain swr1, active compounds read low 0.532 | locus YDR335W, strain msn5, active compounds read low 0.782 | locus YDR388W, active compounds read low 0.0738 | locus YDR392W, strain spt3, active compounds read low 0.299 | locus YDR502C, strain sam2, active compounds read low 0.464 | locus YEL003W, strain gim4, active compounds read low 0.681 | locus YEL037C, strain rad23, active compounds read low 0.786 | locus YEL061C, strain CIN8 (second series), active compounds read low 0.866 | locus YEL061C, strain CIN8, active compounds read low 0.342 | locus YER015W, strain faa2, active compounds read low 0.632 | locus YER016W, strain bim1, active compounds read low 0.702 | locus YER110C, active compounds read low 0.499 | locus YER111C, strain swi4, active compounds read low 0.872 | locus YER155C, strain BEM2 (second series), active compounds read low 0.446 | locus YER155C, strain BEM2, active compounds read low 0.519 | locus YER167W, strain BCK2, active compounds read low 0.269 | locus YFR010W, strain ubp6, active compounds read low 0.356 | locus YGL078C, strain dbp3, active compounds read low 0.466 | locus YGL086W, strain mad1, active compounds read low 0.256 | locus YGL167C, strain pmr1, active compounds read low 0.493 | locus YGL173C, strain kem1, active compounds read low 0.68 | locus YGL227W, strain vid30, active compounds read low 0.901 | locus YGL240W, strain doc1, active compounds read low 0.711 | locus YGL248W, strain PDE1, active compounds read low 0.356 | locus YGL253W, strain hxk2, active compounds read low 0.825 | locus YGR078C, strain PAC10, active compounds read low 0.721 | locus YGR135W, strain pre9, active compounds read low 0.565 | locus YGR229C, strain SMI1, active compounds read low 0.11 | locus YGR252W, strain gcn5, active compounds read low 0.253 | locus YHR013C, strain ard1, active compounds read low 0.303 | locus YHR027C, strain rpn1, active compounds read low 0.58 | locus YHR030C, strain SLT2, active compounds read low 0.508 | locus YHR079C, strain IRE1 (second series), active compounds read low 0.196 | locus YHR094C, strain hxt1, active compounds read low 0.529 | locus YHR129C, strain ARP1, active compounds read low 0.563 | locus YHR142W, strain chs7, active compounds read low 0.761 | locus YHR200W, strain rpn10, active compounds read low 0.513 | locus YIL066C, strain RNR3, active compounds read low 0.27 | locus YIL073C, strain SPO22, active compounds read low 0.134 | locus YIL125W, strain kgd1, active compounds read low 0.356 | locus YIR030C, strain dcg1, active compounds read low 0.383 | locus YJL092W, strain hpr5, active compounds read low 0.744 | locus YJL095W, strain BCK1 (second series), active compounds read low 0.669 | locus YJL095W, strain BCK1, active compounds read low 0.266 | locus YJL115W, strain asf1, active compounds read low 0.858 | locus YJL134W, strain LCB3, active compounds read low 0.643 | locus YJL154C, strain vps35, active compounds read low 0.485 | locus YJL164C, strain tpk1, active compounds read low 0.684 | locus YJL166W, strain qcr8, active compounds read low 0.59 | locus YJL168C, strain set2, active compounds read low 0.4 | locus YJL187C, strain SWE1 (second series), active compounds read low 0.326 | locus YJL187C, strain SWE1, active compounds read low 0.771
inactive: locus YJL129C, strain trk1, active compounds read low 1.1
